# Laboratory results taken from PubChem BioAssay AID1445 (SRMLSC, 2008).
# Out of some 220,000 compounds screened, about 910 (0.41%) were called active.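 How the source made its calls: active means primary inhibition above the hit cutoff, then over 50% inhibition at one or more dose response concentrations (cut at about 23% in these data, passing the limit was not always enough); inconclusive means conflicting primary data, or primary hits not chosen for dose response; inactive means low primary inhibition, or under 50% at every dose.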 For the sample, actives were picked, then their nearest neighbours and some compounds at random. Potency and affinity values are given separately.
# Target: Aminopeptidase N (Plasmodium falciparum (isolate 3D7)) (UniProt O96935)
# Assay: malaria alanyl aminopeptidase activity blockers – biochemical, fluorogenic H-Leu-NHMec substrate, 1536-well (AID 1445);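 further: plate controls were DMSO full reaction for no effect and no enzyme background for full effect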
# Conditions: recombinant M1AAP, H-Leu-NHMec fluorogenic kinetic assay; at 30 µM, stronger effect = higher value unless noted
# Aminopeptidase N (Plasmodium falciparum (isolate 3D7)), sequence (O96935 whole entry, looked up): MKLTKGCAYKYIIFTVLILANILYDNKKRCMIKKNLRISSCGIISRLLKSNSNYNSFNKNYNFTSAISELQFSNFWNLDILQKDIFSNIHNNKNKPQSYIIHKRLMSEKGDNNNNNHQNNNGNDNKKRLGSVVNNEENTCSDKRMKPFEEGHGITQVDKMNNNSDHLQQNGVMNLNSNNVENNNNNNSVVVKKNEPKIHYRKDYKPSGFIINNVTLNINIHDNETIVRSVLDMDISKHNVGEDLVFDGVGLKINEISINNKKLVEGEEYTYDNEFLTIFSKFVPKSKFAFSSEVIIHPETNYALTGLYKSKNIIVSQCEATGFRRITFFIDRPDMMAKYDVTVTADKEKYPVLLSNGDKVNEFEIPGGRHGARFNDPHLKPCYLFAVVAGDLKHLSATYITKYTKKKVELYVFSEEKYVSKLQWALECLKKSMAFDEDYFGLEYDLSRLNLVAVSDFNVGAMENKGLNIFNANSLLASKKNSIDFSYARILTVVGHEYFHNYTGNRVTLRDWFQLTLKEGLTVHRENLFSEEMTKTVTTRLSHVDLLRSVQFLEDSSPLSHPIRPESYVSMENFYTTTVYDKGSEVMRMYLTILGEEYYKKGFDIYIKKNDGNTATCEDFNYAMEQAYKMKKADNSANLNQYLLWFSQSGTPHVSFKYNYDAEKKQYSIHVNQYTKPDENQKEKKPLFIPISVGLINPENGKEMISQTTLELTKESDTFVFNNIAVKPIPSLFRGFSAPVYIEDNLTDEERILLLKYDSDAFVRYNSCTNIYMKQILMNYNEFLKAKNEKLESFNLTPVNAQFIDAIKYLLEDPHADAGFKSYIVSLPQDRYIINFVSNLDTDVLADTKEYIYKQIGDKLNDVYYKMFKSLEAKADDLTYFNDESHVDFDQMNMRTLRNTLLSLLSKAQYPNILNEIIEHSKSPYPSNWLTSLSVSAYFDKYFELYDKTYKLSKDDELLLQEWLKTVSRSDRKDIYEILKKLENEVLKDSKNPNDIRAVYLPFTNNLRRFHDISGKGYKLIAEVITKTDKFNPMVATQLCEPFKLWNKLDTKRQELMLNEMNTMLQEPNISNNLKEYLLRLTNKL
row,Compound,inhibition
1,COc1cccc(OC)c1C(=O)N1CCN(c2c(Cc3ccccc3)c(C)nc3ncnn23)CC1,7.55% (inactive)
2,COc1ccc(CCNC(=O)C2CCN(S(=O)(=O)c3cc(OC)ccc3OC)CC2)cc1,14.3% (inactive)
3,CCC(=O)NC(=S)Nc1c(C)cc(Br)cc1C,0.48% (inactive)
4,Cc1cccc2cc(CN(Cc3cccs3)S(=O)(=O)c3ccc4c(c3)OCCO4)c(=O)[nH]c12,4.88% (inactive)
5,CN(CCc1ccccn1)C(=O)Nc1ccc(C(C)(C)C)cc1,2.28% (inactive)
6,CCOc1cc(C)c(Cl)cc1S(=O)(=O)NCC1CCCO1 (configuration not stated),1.73% (inactive)
7,Cc1ccc2nc(N3C(=O)C(O)=C(C(=O)c4cc5ccccc5o4)C3c3cccs3)sc2c1 (configuration not stated),10.6% (inactive)
8,CCN(CC)S(=O)(=O)c1cccc(-c2n[nH]c(=S)n2/N=C/c2ccc(OC)cc2)c1,13.1% (inactive)
9,CCC(=O)N(C)CCc1cc2c(c(OC)c1/C=N/NC(=O)c1ccccc1O)OCO2,-6.1% (inactive)
10,Cc1ccc(NC(=O)CCNS(=O)(=O)c2ccc3c(c2)c(=O)n(C)c(=O)n3C)cc1C,9.45% (inactive)
11,Cc1cc(NS(=O)(=O)c2ccccc2)c([N+](=O)[O-])cc1C,14% (inactive)
12,COc1ccc(N/C(C)=C2/C(=O)C(=O)N(CCO)C2c2ccc([N+](=O)[O-])cc2)cc1 (configuration not stated),23.9% (active)
13,COc1cc(/C=C/C(=O)O)cc(S(=O)(=O)Nc2ccc3nc(C)sc3c2)c1OC,3.42% (inactive)
14,Cc1cccc(S(=O)(=O)Nc2nc3ccccc3nc2NCc2ccco2)c1,14.8% (inactive)
15,C=CCn1c(=NC(=O)CC)n(C)c2ccccc21,0.56% (inactive)
16,COc1ccc(OC)c(/C=C2\SC(=S)N(Cc3cccnc3)C2=O)c1,-5.9% (inactive)
17,CC(=O)NC(C)CCc1ccccc1 (configuration not stated),-2.08% (inactive)
18,CCOC(=O)C1=C(O)/C(=C/c2ccc(-c3ccccc3C(=O)O)o2)SC1=Nc1ccc(OC)cc1,26.2% (active)
19,CCOC(=O)N1CCC(NC(=O)c2ccc3c(c2)sc2nc(-c4ccccc4)cn23)CC1,31.7% (inactive)
20,O=C(OC1CCOC1=O)c1ccc(Cl)c(S(=O)(=O)N2CCCCC2)c1 (configuration not stated),1.33% (inactive)
21,c1ccc(-c2nc(NCc3ccco3)c3oc4ccccc4c3n2)cc1,11.9% (inactive)

row,Compound,inhibition
1,COc1ccc(-c2csc(NC(=O)c3cccs3)c2C(=O)O)cc1OC,19.5% (inactive)
2,O=C(NN1C(=O)/C(=C/c2cccs2)SC1=S)c1ccccc1,7.49% (inactive)
3,N=C(N)N=Nc1c(O)[nH]c2ccc(Br)cc12,10.3% (inactive)
4,CCOC(=O)Cc1nnc(NC(=O)CSc2nnc3c4ccccc4n(C)c3n2)s1,14% (inactive)
5,CC(=O)Nc1sc(C)c(C)c1C(=O)Nc1ccc(C)cc1,10.1% (inactive)
6,O=[N+]([O-])c1ccc(Cl)cc1N1CCCCC1,4.92% (inactive)
7,NC(=S)N=Nc1c(O)[nH]c2ccccc12,23.1% (inactive)
8,CCCCN1C(=O)C(O)=C(C(C)=O)C1c1ccccc1[N+](=O)[O-] (configuration not stated),-0.46% (inactive)
9,O=C(c1ccc(-c2ccccc2)cc1)C1CCCN(C(=O)Cn2cncn2)C1 (configuration not stated),8.56% (inactive)
10,O=C(NN=C1CCCCCC1)NC1CCCCC1,-3.52% (inactive)
11,CCCCCCCC(=O)NC1=NC(=O)C(C)(C)S1,-0.69% (inactive)
12,COc1ccc(C(=O)CC(=O)c2ccccc2O)cc1OC,2.33% (inactive)
13,Cc1ccc(CNC(=O)CCc2ccc(S(=O)(=O)NCC(C)C)cc2)cc1,8.45% (inactive)
14,O=C(NNC(=O)c1ccccc1Br)c1ccccc1Cl,5.77% (inactive)
15,COc1ccc([N+](=O)[O-])cc1N(CC(O)CN1CCCC1)S(=O)(=O)c1ccc(C)cc1 (configuration not stated),2.31% (inactive)
16,COc1cc(/C=C2\OC(=O)c3c(OC)cccc32)ccc1O,18.4% (inactive)
17,CC12CCC(C/C1=N\N=C1\NC(=O)/C(=C\c3cccc(Br)c3)S1)C2(C)C (configuration not stated),6.04% (inactive)
18,Cc1occc1-c1nnc(SCC(=O)Nc2ccccc2)n1CCc1ccccc1,0.44% (inactive)
19,COC(=O)Cc1cc(=O)oc2cc(OC)ccc12,1.65% (inactive)
20,Cc1cccc(C(=O)Oc2ccc(/C=N/NC(=O)c3ccccc3O)cc2)c1,3.44% (inactive)
21,CN(Cc1c(O)ccc2c1oc(=O)c1ccccc12)C1CCCCC1,5.6% (inactive)

row,Compound,inhibition
1,O=C(COc1ncnc2ccccc12)NCCc1ccccc1,1.63% (inactive)
2,CCOC(=O)c1c(-c2ccc(OC)cc2)csc1NC(=O)CSc1ccccc1,9.31% (inactive)
3,O=Cc1ccc(-c2ccc(C(=O)O)cc2)o1,7.72% (inactive)
4,Nc1c(C(=O)N2CCCCC2)sc(=S)n1-c1ccccc1,0.35% (inactive)
5,COc1ccc(OCCSc2nc3ccccc3c(=O)[nH]2)cc1,2.2% (inactive)
6,NNC(=O)c1ccc(O)cc1O,11.6% (inactive)
7,CCOc1cc(C=C2C(=O)c3ccccc3C2=O)ccc1OCC(=O)Nc1ccc(C)cc1,2.91% (inactive)
8,COc1ccc(F)cc1S(=O)(=O)Nc1ccc(C)cc1,-1.13% (inactive)
9,CCc1cc2ccc(C)cc2nc1SCC(=O)Nc1cc(OC)c(OC)cc1C(=O)O,17.6% (inactive)
10,Cn1c(=O)n(C)c2cc(NS(=O)(=O)c3cccs3)ccc21,5.68% (inactive)
11,CCC(C)Nc1nc(OC(C(F)(F)F)C(F)(F)F)nc(OC(C(F)(F)F)C(F)(F)F)n1 (configuration not stated),9.34% (inactive)
12,COC(=O)c1c(C(=O)OC)c(-c2cccc(Cl)c2)n2c1CS(=O)C2 (configuration not stated),12.7% (inactive)
13,CCn1c(SCC(=O)NCC2CCCO2)nnc1-c1ccccc1 (configuration not stated),1.77% (inactive)
14,O=C(N/N=C(\Cc1ncc[nH]1)c1ccccc1)c1ccccc1,19.5% (inactive)
15,Cc1ccc2c(c1)-c1c(cnn1CC(=O)N1CCCN(Cc3ccccc3F)C1)CO2,26.4% (active)
16,Cc1nc(COC(=O)c2ccc(CO)cc2)cs1,4.37% (inactive)
17,COc1ccc([N+](=O)[O-])cc1NS(=O)(=O)c1cccc(C(=O)O)c1,7.17% (inactive)
18,O=C(N/N=C/c1ccccc1Cl)c1[nH]c2ccc(Br)cc2c1-c1ccccc1,-5.79% (inactive)
19,Cc1ccc(C(=O)ON=C2CCN(c3ccc([N+](=O)[O-])cc3)CC2)cc1,14.4% (inactive)
20,CC(C)CC(NC(=O)OC(C)(C)C)C(=O)NCc1ccccc1 (configuration not stated),-0.35% (inactive)
